Rpn11 inh – Rpn11 (PSMD14) deubiquitinase inhibitors, primary screen, biochemical, fluorescence polarization, uHTS | human 26S proteasome, Ub4-pepOG fluorescence polarization; 20S core pre-blocked with epoxomicin | inhibition, % at 20 µM | hit rate 0.59% among 360,000 | AID 588493, 2011;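 active means inhibition at 20 µM, scaled to each plate's controls, above about 33%, limit read from the data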
CendR NRP1 mod – modulators of CendR peptide binding to NRP-1, primary screen, biochemical, fluorescence polarization, uHTS; inhibition, % at 25 µM; hit rate 0.85% among 360,000; FAM-RPARPAR peptide binding to NRP-1; Neuropilin-1 (Homo sapiens), O14786;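 active means inhibition or corrected inhibition above about 18%, plus a signal ratio from 0.5 to 1.5, limit read from the data, passing the limit was not always enough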
HNF4A DNA FP – change in binding of human HNF4A to DNA, primary screen, biochemical, fluorescence polarization, FITC-DNA | Hepatocyte nuclear factor 4-alpha (Homo sapiens), P41235 | 1 h | activity change, % at 10 µM | hit rate 0.3% among 360,000 | AID 1224865, 2016; in the data active means activity change above about 30%, passing the limit was not always enough
PHOSPHO1 block – PubChem AID 1565 | Phosphoethanolamine/phosphocholine phosphatase (Homo sapiens), Q8TCT1 | hit rate 1.1% among 290,000 | recombinant PHOSPHO1, absorbance phosphatase assay | inhibition, % at 13.3 µM; in the data active means inhibition above about 60%
Fh CTSL1 inh – Fasciola hepatica cathepsin L1 inhibitors, primary screen, counter-screen for PFM18AAP inhibitor project, biochemical, QFRET, fluorogenic peptide substrate; recombinant F. hepatica cathepsin L1, Z-Leu-Arg-MCA fluorescence; AID 1906, 2009; hit rate 0.49% among 300,000; inhibition, % at 5.96 µM;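 active means inhibition above the mean of all tested compounds plus 3 SD, set per screening campaign, cut at about 17% in these data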;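 further: 0% = plate median of test compound wells and 100% = 1 µM Z-Phe-Ala-diazomethylketone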
TPT1 inhibitor – Candida albicans TPT1 enzyme inhibitors, primary screen, biochemical, fluorescence polarization | recombinant caTPT1, FP RNA substrate dephosphorylation | tRNA 2'-phosphotransferase TPT1 (Candida albicans SC5314) | inhibition, % at 5 µM | hit rate 0.81% among 300,000 | AID 1962, 2009;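 active means inhibition above the mean of all tested compounds plus 3 SD, set per screening campaign, cut at about 24% in these data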;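 further: plate controls were DMSO alone for no effect and ferristatin control at 100 nM for full effect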
* marks the source's active call; other numbers are inactive results. Compounds with a hit are over-represented: about 3.3% of the library has one in this group of screens.

For CCN(C(=O)CSc1nnc(-c2ccccc2Cl)n1C1CCCC1)C1CCS(=O)(=O)C1 (centres undefined) the results were Rpn11 inh -0.9, CendR NRP1 mod 19.8*, HNF4A DNA FP 1.7, PHOSPHO1 block 37.0, Fh CTSL1 inh -2.2 and TPT1 inhibitor -4.3.
Oc1ccc(/C=N/N=C/c2ccc(O)c(O)c2)cc1O was read as Rpn11 inh 1.1, CendR NRP1 mod -46.1, HNF4A DNA FP -9.4, Fh CTSL1 inh 1.8 and TPT1 inhibitor -2.3.
`Cn1c(-c2ccc(-c3ccccc3)cc2)c[nH]c1=S` gave Rpn11 inh 0.7, CendR NRP1 mod 5.9, HNF4A DNA FP -0.2, PHOSPHO1 block 95.1*, Fh CTSL1 inh 1.6 and TPT1 inhibitor -1.4.
Cc1ccc(NC(=O)C(C)N2C(=O)c3ccccc3C2=O)cc1 (centres undefined) was read as Rpn11 inh 6.3, CendR NRP1 mod 26.9*, HNF4A DNA FP -5.8, PHOSPHO1 block 1.8, Fh CTSL1 inh -3.8 and TPT1 inhibitor -2.6.
O=C(NCC1CCCO1)C1CCCN1C(=O)Nc1ccc(Cl)cc1 (centres undefined) was read as Rpn11 inh -2.3, CendR NRP1 mod 5.2, HNF4A DNA FP -1.7, PHOSPHO1 block 60.1*, Fh CTSL1 inh 7.8 and TPT1 inhibitor -2.3.
For COc1cc2c(cc1OC)CN(CC(=O)Nc1ccc(C)cc1)CC2 the results were Rpn11 inh 5.6, CendR NRP1 mod 0.2, HNF4A DNA FP -1.0, PHOSPHO1 block -16.3, Fh CTSL1 inh 2.1 and TPT1 inhibitor 0.7.
Screening CCOC(=O)C(C)On1c(-c2cccc(Cl)c2)nc2ccc([N+](=O)[O-])cc21 (centres undefined) returned Rpn11 inh -1.3, CendR NRP1 mod 12.9, HNF4A DNA FP 1.1, PHOSPHO1 block 21.7, Fh CTSL1 inh -0.2 and TPT1 inhibitor -4.2.
For O=C(O)c1cc(C(=O)O)cc(-c2ccc(/C=c3/sc4nc5ccccc5n4c3=O)o2)c1 the results were PHOSPHO1 block -142.8.
`Clc1cccc(-c2nc3ccc(Br)cn3c2Cc2ccsc2)c1` gave Rpn11 inh 1.9, CendR NRP1 mod -32.5 and HNF4A DNA FP 34.7*.
For COc1ccc(N2CCN(Cc3nnnn3C3CCCCC3)CC2)cc1 the results were Rpn11 inh -2.7, CendR NRP1 mod 22.6*, HNF4A DNA FP 0.8, PHOSPHO1 block 36.7, Fh CTSL1 inh 4.0 and TPT1 inhibitor -6.1.
For CCc1cc(C(=O)OC)c(NC(=O)CN2CCN(C(=O)c3ccco3)CC2)s1 the results were Rpn11 inh -2.4, CendR NRP1 mod 25.6*, HNF4A DNA FP -1.8, PHOSPHO1 block 7.6, Fh CTSL1 inh -6.9 and TPT1 inhibitor 0.8.
Screening COc1cccc(NC(=O)CSC2=NN3CCCC(=O)N=C3S2)c1 returned Rpn11 inh -8.6, CendR NRP1 mod 29.7*, HNF4A DNA FP -2.9, PHOSPHO1 block 27.9, Fh CTSL1 inh -0.3 and TPT1 inhibitor 0.2.
`COc1ccc(OC)c(NC(=O)CSC2=NN3CCCC(=O)N=C3S2)c1` gave Rpn11 inh -0.1, CendR NRP1 mod 0.7, HNF4A DNA FP 0.6, PHOSPHO1 block 10.2, Fh CTSL1 inh 5.3 and TPT1 inhibitor -2.4.
